In all, about 2,100 compounds went through this assay and about 1,100 (52%) were called active. Roughly 27% stayed inconclusive and do not appear here. So high a share suggests a set chosen from earlier hits. Some of the results follow. Unmarked numbers belong to inactive results. Calls follow the shape of the dose curve; as a rule, active = well fitted inhibition curve with a large enough effect; inconclusive = small, poorly fitted or top-dose-only effect; inactive = no such curve, though single readings can be large or run the other way.
Potency is read from the fitted curve at half-maximal effect.

Chain of DNA dC->dU-editing enzyme APOBEC-3G (Homo sapiens) (Q9HC16 whole entry, looked up): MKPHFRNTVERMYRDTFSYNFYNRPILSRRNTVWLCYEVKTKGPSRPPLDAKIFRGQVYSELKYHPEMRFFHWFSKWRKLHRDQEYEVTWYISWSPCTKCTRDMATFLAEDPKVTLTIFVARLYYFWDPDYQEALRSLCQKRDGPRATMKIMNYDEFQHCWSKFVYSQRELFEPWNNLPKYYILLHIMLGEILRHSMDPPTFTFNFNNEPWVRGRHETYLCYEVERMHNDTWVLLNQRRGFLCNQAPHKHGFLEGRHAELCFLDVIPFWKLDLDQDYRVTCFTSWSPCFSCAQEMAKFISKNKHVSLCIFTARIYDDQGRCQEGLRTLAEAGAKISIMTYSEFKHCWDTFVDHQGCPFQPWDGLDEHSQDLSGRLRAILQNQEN

The target in the test is DNA dC->dU-editing enzyme APOBEC-3G (Homo sapiens) (UniProt Q9HC16). Put plainly: qHTS for inhibitors of Vif-A3G interactions: Cherry picks counterscreen.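 Also: hits raise yellow fluorescence by blocking Vif-driven A3G-eYFP degradation; nearly all actives have a fitted effect of over 70% in size.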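 As to max response: max response given as percent of control signal.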 The note with it: HeLa A3G-eYFP + Vif (tagged APOBEC3G with the HIV-1 protein that degrades it), eYFP fluorescence, 24 h. The source says:
The recent discovery and characterization of host restriction factors, which provide a potent defense to invading retroviruses, has provided new targets for antiviral drug development. APOBEC3G (A3G) and APOBEC3F (A3F) are potent cytidine deaminases that block HIV-1 replication; HIV-1 expresses the Vif protein, which counteracts A3G and A3F by binding to them and inducing their proteasomal degradation. The Vif-A3G and Vif-A3F interactions provide two potential targets for development of small molecules which can interfere with the ability of Vif to degrade A3G or A3F. […] To identify inhibitors that can interfere with Vif mediated degradation of A3G and A3F, we have developed Hela cell lines that stably express A3G or A3F tagged with eYFP at the C-terminal end (A3G-eYFP or A3F-eYFP, respectively) and Vif. In the absence of an inhibitor, Vif induces degradation of A3G-eYFP and A3F-eYFP, and the cells are not fluorescent. In the presence of an inhibitor, it is expected that Vif will be unable to degrade A3G-eYFP and/or A3F-eYFP, resulting in an increase in yellow fluorescence. In this counterscreen assay, Vif A3G was screened against the cherry picks ordered from the MLSMR. NIH Chemical Genomics Center [NCGC] NIH Molecular Libraries Probe Centers Network [MLPCN] MLPCN Grant: MH093245 Assay Submitter (PI): Vinay Pathak, National Cancer Institute
A3G-Vif cells were harvested from T225 flask and resuspended in phenol free OPTI-MEM medium with 5% FBS. Then 5 uL of 140,000 cells/mL resuspended cells was dispensed into each well of low base Aurora COC 1,536-well plates (black walled, clear bottom) using a Multidrop Combi dispenser. After overnight culture at 37 deg C with 5% CO2, a total of 23 nL of compounds at 5 selected concentrations from the NPC or positive control (2 mM stock of MG132) in DMSO was transferred to each well of the assay plate using a pintool (Kalypsys, San Diego, CA), and the plates were further incubated at 37 deg C with 5% CO2 for 24 hours. After that, the plates were measured on Acumen Explorer (TTP Lab Tech). The fluorescence was detected by 488 nm/Ex and […].
(In general: Quantitative high-throughput screening tests each substance at several concentrations.)
In the case of `O=c1c2ccccc2nc(/C=C/c2ccc([N+](=O)[O-])o2)n1CCCO`, the Potency is 10.3 µM (active).
The same measure, in the same setting: next, `COc1cc(-c2noc(C)c2C#Cc2ccc(N)cc2)cc(OC)c1OC`: 0.444 µM (active); `COc1ccc(/C=C/c2ccnc3ccccc23)c(OC)c1`: 16.4 µM (active); `Cc1cc(N/N=C/c2ccc([N+](=O)[O-])o2)nc2ccccc12`: 23.1 µM (active).
Take `CC(=O)c1sc2nc(-c3cccs3)cc(C(F)(F)F)c2c1N`: the Potency was 13 µM (active).
The same measure, in the same setting: next, `O=C(NCc1cccc(F)c1)c1cccc2c1C(=O)c1ccc(N3CCCC3)cc1S2(=O)=O`: 17.7 µM (active); `CN1C2CCC1/C(=C/c1cccn1C)C(=O)/C2=C\c1cccn1C`: 8.2 µM (active).
Turning to `CCOc1cccc(-n2nnnc2-c2ccc(OC)cc2)c1`, the Potency was 4.98 µM (active).
As to `Cc1ccc(C(=O)c2cc([N+](=O)[O-])ccc2N2CCOCC2)cc1C`, the Potency was 0.994 µM (active).
On to `CN(C)c1ccc(/C=C/c2ccnc3cc(Cl)ccc23)cc1`, for which the Potency was 8.2 µM (active).
The same measure, in the same setting: next, `COc1ccc(COc2cc(-c3cccc(OC)c3)nc3ccc(NC(=O)c4ccc(OC)cc4)cc23)cc1`: 3.53 µM (active).
As to `Cn1cccc1/C=C1\SC(=Nc2ccccc2)NC1=O`, the Potency was 2.5 µM (active).
The same measure, in the same setting: in the case of `CCc1cc[n+](-c2nc3ccccc3nc2[N-]S(=O)(=O)c2ccc(Br)s2)cc1` it was 23.1 µM (active); in that of `Cc1ccccc1NC(=O)c1ccc2c(c1)c(C)c(C)n2Cc1ccccc1`, 2.91 µM (active).
Turning to `CC1=CC(C)(C)NC(=S)N1c1ccc2ccccc2c1`, the max response was 5%.
Turning to `Cc1onc(-c2c(F)cccc2Cl)c1C(=O)O/N=C(\N)c1ccc([N+](=O)[O-])o1`, the max response is 19.3%.
`Cc1cc(N2CCCC2)ccc1/C=C1\NC(=S)N(C)C1=O`: the Potency is 1.64 µM (active).
With `Clc1ccc2c(c1)C(C1=NCCN1)c1ccccc1CS2` (stereo not given), the Potency was 3.14 µM (active).
`O=C(Nc1cc(=O)[nH]c(=O)[nH]1)c1cc(Cl)ccc1Cl`: the Potency is 3.14 µM (active).
For the compound `CCc1ccc2nc(N(CCCN(C)C)C(=O)c3ccc(S(=O)(=O)N(C)C4CCCCC4)cc3)sc2c1`, the max response is 5.65%.
Take `COc1cccc(C(=O)Nc2ncc3c(n2)CC(c2ccc(OC)cc2OC)CC3=O)c1` (stereo not given): the Potency was 17.7 µM (active).
Take `CC(=O)Nc1ccc(S(=O)(=O)Nc2nc3ccccc3nc2Nc2ccc3ccccc3c2)cc1`: the max response is -17.6%.
Consider `CN1/C(=C\C=C2/SC(=S)NC2=O)C(C)(C)c2ccccc21`, for which the Potency was 3.53 µM (active).
With `S=C(NN=Cc1ccccn1)Nc1ccccn1`, the max response is 20.1%.
For the compound `C=C1C(=O)O[C@@H]2[C@H]1[C@@H](OC(=O)/C(C)=C/C)C/C(C)=C\C(=O)/C=C(\C)[C@@H]2O`, the Potency is 15.8 µM (active).
Turning to `COc1cc2c(cc1OC)CN(C(=O)/C=C/c1cccs1)CC2`, the Potency is 1.25 µM (active).
Same read-out and setting: next, `COc1ccc(NC(=O)CSc2ccc3c4c(cccc24)C(=O)c2ccccc2-3)cc1`: 14.6 µM (active); `Cc1ccc(C(=O)N/C(=C/c2ccc(-c3ccc([N+](=O)[O-])cc3)o2)C(=O)NCCCN(C)C)cc1`: 15.8 µM (active); `O=C1C=C(Nc2ccc(Cl)cc2Cl)CC(c2ccco2)C1` (stereo not given): 5.59 µM (active).
With `CCc1cc(/C=C/c2ccnc3ccccc23)ccc1N(C)C`, the Potency is 20.6 µM (active).
For the compound `COc1ccc(C(=O)c2ccc(OC)c(OC)c2OC)cc1`, the Potency was 2.23 µM (active).
In the case of `COC(=O)c1cc(C(=O)N2CCN(c3ccccc3OC)CC2)cc([N+](=O)[O-])c1`, the Potency was 1.12 µM (active).
As to `CN(Cc1cnn(Cc2ccccc2)c1)C(=O)c1cccc(S(=O)(=O)N2CCOCC2)c1`, the Potency was 11.2 µM (active).
Turning to `COC(=O)C1C2CC3c4[nH]c5cc(OC)ccc5c4CCN3CC2CC(OC(=O)CC(C)=O)C1OC` (stereo not given), the Potency is 20.6 µM (active).
On to `CCC(C)Sc1cccc(-c2nc3cc(C)ccn3c2NC2CCCCC2)c1` (stereo not given), for which the max response was 18.8%.
For `C[C@]12CCC[C@H](O1)c1c(cc3c(c1O)C(=O)c1c(O)cc(O)cc1C3=O)O2`, the Potency was 16.4 µM (active).
Same read-out and setting: next, `CC(C)n1c(O)c(N=Nc2ccc(Cl)nn2)c2ccccc21`: 18.4 µM (active).
Take `Cc1ccc(Cl)cc1NC(=O)Nc1cn(CC(C)C)c(=O)c2ccccc12`: the max response is 10.5%.
Regarding `CCOC(=O)c1cnc(-n2nc(C)cc2C)nc1NNc1nc(-c2ccccc2)cc(-c2ccccc2)n1`, the max response was 18.7%.
Turning to `COc1ccc2nc(NC(=S)NC(=O)c3ccco3)sc2c1`, the max response is -0.487%.
On to `CCOC(=O)c1c(C)nc2sc(C(=O)Nc3ccc(OC)cc3)c(N)c2c1-c1ccc(OC)cc1`, for which the Potency was 1.98 µM (active).
Turning to `Cn1cc(/C=C2\SC(=S)N(NC(=O)c3cccc(Cl)c3)C2=O)c2ccccc21`, the Potency was 8.2 µM (active).
In the case of `CN1C2=CC=CC=CC2=[N+](C)C12C([N+](=O)[O-])=CC(=[N+]([O-])[O-])C=C2[N+](=O)[O-]` (stereo not given), the max response is -21%.
Turning to `COc1ccccc1N1C(=O)c2cccc3c(C(=O)O)ccc(c23)C1=O`, the max response was 6.39%.
Regarding `COc1ccc(-c2nnc(SCC(=O)NCc3ccccc3)nc2-c2ccc(OC)c(OC)c2)cc1OC`, the Potency was 2.59 µM (active).
Regarding `CCN(Cc1ccccc1)c1ccc(/C=C/c2nccc3ccccc23)cc1`, the Potency was 13 µM (active).
Regarding `CSc1ccc(C2NC(=O)c3ccccc3N2)cc1` (stereo not given), the Potency is 11.2 µM (active).
With `COc1ccccc1CNC(=O)c1ccc2nc3[nH]c4ccccc4c3nc2c1`, the max response was 6.47%.
Turning to `N#C/C(=C\c1ccc(-c2ccc(C(=O)O)cc2)o1)c1nc2ccccc2[nH]1`, the Potency is 4.61 µM (active).
Consider `COc1ccc2oc(=O)c(-c3nc4ccccc4o3)cc2c1`, for which the Potency is 10.3 µM (active).
Consider `CCOc1ccc(NC(=O)N2CC=C(c3c[nH]c4ccccc34)CC2)cc1`, for which the Potency was 18.4 µM (active).
Regarding `COc1ccccc1N1N=C(c2ccc([N+](=O)[O-])cc2)CC1c1ccccc1` (stereo not given), the Potency was 1.25 µM (active).
Consider `Cc1cc(/C=C/c2ccnc3ccccc23)ccc1N(C)C`, for which the Potency is 14.6 µM (active).
As to `Cc1cccc(CN2C(=O)N/C(=C/c3ccc(C)s3)C2=O)c1`, the Potency was 6.27 µM (active).
As to `Cc1nnc(NC(=O)c2sc3nc(-c4cccs4)cc(C(F)(F)F)c3c2N)s1`, the Potency is 2.59 µM (active).
For `O=C(Oc1ccc(Cl)c2cccnc12)c1ccco1`, the max response is 17.4%.
In the case of `Cc1cc(-c2ccccc2)nc(N/N=C/c2ccccc2F)n1`, the max response was -29.5%.
Still for that read-out and setting: in the case of `CCN(CC)c1nc(C)c(C(=S)Nc2cc([N+](=O)[O-])ccc2Cl)s1` it was -7.53%; in that of `CCS(=O)(=O)N1CCc2cc(C(=O)N3CCN(c4cccc(C(F)(F)F)c4)CC3)ccc21`, -3.11%; in that of `Cc1ccc2nc(NS(=O)(=O)c3ccc(Cl)cc3)c(Nc3ccc(C(=O)O)cc3)nc2c1`, 2.4%.
Take `COc1ccc(-c2n[nH]c(C)c2-c2ccc(OC)c(OC)c2)c(O)c1`: the Potency is 17.7 µM (active).
`COc1ccc2c(c1)/C(=C/c1cc(OC)c(OC)c(OC)c1)C(=O)N2`: the Potency is 3.53 µM (active).
As for `CC(=O)Nc1cccc(-c2ccnc3c2CC(C)(C(=O)NCc2ccccc2)O3)c1` (stereo not given), the Potency was 1.4 µM (active).
In the case of `O=C(C[n+]1cccc2cc(Cl)ccc21)c1ccc2ccccc2c1`, the Potency was 23.1 µM (active).
Turning to `CCOc1ccc(C(=O)C(CCC(CN(C)C)C(=O)c2ccc(OCC)cc2)CN(C)C)cc1` (stereo not given), the max response is -24.5%.
On to `COC(=O)c1c(N2C(=O)[C@H]3[C@@H](C2=O)[C@]2(C(=O)Nc4c(C)cccc42)N2CCC[C@@H]32)sc(C)c1C`, for which the Potency is 6.27 µM (active).
With `CCCOc1ccccc1C1CC(=O)NC2=C1C(=O)CCC2` (stereo not given), the Potency was 6.27 µM (active).
In the case of `Cc1cc(C(=O)N/N=C/c2ccc(C)o2)c2ccccc2n1`, the Potency was 4.98 µM (active).
`CC(=O)N1CCc2c(sc(NC(=O)CSc3ccccc3)c2-c2nc3ccccc3s2)C1`: the Potency was 29.1 µM (active).
With `O=C(CN1c2cccc3cccc(c23)S1(=O)=O)Nc1ccc(S(=O)(=O)N2CCOCC2)cc1`, the max response was -29.7%.
Take `Cc1cc(C)n2nc(C(=O)N/N=C/c3c4ccccc4cc4ccccc34)nc2n1`: the Potency is 15.8 µM (active).
`CCOC(=O)N1C/C(=C\c2ccccc2)C(=O)/C(=C/c2ccccc2)C1`: the Potency was 8.86 µM (active).
Turning to `CC(C)(C)c1ccc(OCC(=O)Nc2ccc3c4c(cccc24)C(=O)NC3=O)cc1`, the max response is 43.9%.
As for `O=C(NCc1ccccc1Cl)c1cccc2c1C(=O)c1ccc(-c3ccc(OC(F)(F)F)cc3)cc1S2(=O)=O`, the Potency was 18.4 µM (active).
Turning to `COc1cc(/C=C2\C(=N)N3N=CSC3=NC2=O)cc(Br)c1OC(=O)c1ccco1`, the max response was 43.8%.
With `COc1cc2c(cc1OC)C(C)N(C(=O)c1cc(C)on1)CC2` (stereo not given), the Potency is 0.704 µM (active).
Consider `COc1ccc(N=Cc2sc(O)c3ccccc23)cc1`, for which the Potency is 3.96 µM (active).
On to `O=C(Cn1nc2c(cc1=O)CCCC2)NCc1ccc(Cl)cc1`, for which the Potency was 13 µM (active).
As for `Cc1ccnc(NC(=O)Nc2ccc3c(c2)N(C)C(=O)CS3)c1`, the Potency was 2.59 µM (active).
Take `CN1C(=O)N(C)c2ccc(C=O)c3cccc1c23`: the max response is 1.02%.
Consider `CCOC(=O)c1ccc(NC(=O)CSc2nc(-c3ccc(OC)cc3)cc(C(F)(F)F)c2C#N)cc1`, for which the Potency was 23.1 µM (active).
On to `CCS(=O)(=O)c1nn2c(N)c(/C=C3/C=CC(=O)C(OC)=C3)c(=O)nc2s1`, for which the max response was 52.9%.
On to `Cc1ccc(C)c(Cn2c(=O)n(CCCC(=O)NCc3ccco3)c(=O)c3sccc32)c1`, for which the Potency is 14 µM (active).
Same read-out and setting: in the case of `Cc1ccc(/C=N/NC(=O)CCCOc2ccc(Cl)cc2Cl)cc1` it was 7.9 µM (active).
As for `Clc1ccccc1C1CC(c2ccccc2)=Nc2ccccc2N1` (stereo not given), the max response is -7.91%.
For `CCOC(=O)CCSc1nc(C)cc(C(F)(F)F)c1C#N`, the Potency was 12.5 µM (active).
In the case of `C=CCOc1ccc2nc(NC(=O)OC)[nH]c2c1`, the Potency is 2.23 µM (active).
Regarding `N#C/C(=C\c1ccc(Cl)cc1)c1nc2ncccc2[nH]1`, the max response is -13.6%.
With `COc1ccccc1N1CCN(C(=O)c2cc(=O)c3cc(C)cc(C)c3o2)CC1`, the Potency was 0.158 µM (active).
For the compound `O=C(OCCC12CC3CC(CC(C3)C1)C2)c1ccc(NCc2cc(O)ccc2O)cc1`, the max response was 25.7%.

(Values after PubChem BioAssay AID651813 (National Center for Advancing Translational Sciences (NCATS), 2012).)
